Common to all, as to assay: PBM; 200 nM protein, PBS
Conditions in all cases: dsDNA, one strand shown

For experiment [1], the target named is HESX1 (Homo sapiens, UniProt Q9UBX0 95-180, R165K).
The target in experiment [2] is HOXB4 (Homo sapiens, UniProt P17483 148-234).
Experiment [3] deals with SHOX (Homo sapiens, UniProt O15266 103-189).
In experiment [4] the target is HESX1 (Homo sapiens, UniProt Q9UBX0 95-180).
Experiment [5] addresses HOXB4 (Homo sapiens, UniProt P17483 148-234, V174I).
Experiment [6] addresses ALX1 (Homo sapiens, UniProt Q15699 118-204, L144V).
The target in experiment [7] is ALX3 (Homo sapiens, UniProt O95076 139-225, N203Q).
The target in experiment [8] is SHOX (Homo sapiens, UniProt O15266 103-189, R173C).
For experiment [9], the target named is ALX1 (Homo sapiens, UniProt Q15699 118-204, L144R).
Experiment [10] addresses ALX3 (Homo sapiens, UniProt O95076 139-225).
The target in experiment [11] is PROP1 (Homo sapiens, UniProt O75360 56-141).
In experiment [12] the target is HESX1 (Homo sapiens, UniProt Q9UBX0 95-180, R109Q).
Experiment [13] deals with PROP1 (Homo sapiens, UniProt O75360 56-141, R99H).
Experiment [14] concerns the target ALX3 (Homo sapiens, UniProt O95076 139-225, L168Q).
Experiment [15] concerns the target HESX1 (Homo sapiens, UniProt Q9UBX0 95-180, P111T).
The target of experiment [16] is ALX3 (Homo sapiens, UniProt O95076 139-225, L168V).
In experiment [17] the target is PROP1 (Homo sapiens, UniProt O75360 56-141, F88S).
Experiment [18] addresses HESX1 (Homo sapiens, UniProt Q9UBX0 95-180, F115L).
Experiment [19] deals with ALX3 (Homo sapiens, UniProt O95076 139-225, N203S).
Another experiment has as its target HOXA4 (Homo sapiens, UniProt Q00056 201-287, R217L).

Sequence of ALX3 (Homo sapiens, UniProt O95076 139-225, L168V) (O95076 139-225 L168V): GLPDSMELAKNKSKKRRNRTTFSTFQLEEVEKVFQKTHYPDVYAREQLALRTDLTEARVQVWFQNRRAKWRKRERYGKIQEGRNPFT
Sequence of ALX1 (Homo sapiens, UniProt Q15699 118-204, L144V) (Q15699 118-204 L144V): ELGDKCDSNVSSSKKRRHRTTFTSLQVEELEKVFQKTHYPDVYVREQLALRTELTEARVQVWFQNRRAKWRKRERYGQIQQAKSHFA
Sequence of ALX3 (Homo sapiens, UniProt O95076 139-225) (O95076 139-225): as the sequence (O95076 139-225 L168V) above, with V30L counted along it
Sequence of ALX3 (Homo sapiens, UniProt O95076 139-225, N203Q) (O95076 139-225 N203Q): as the sequence (O95076 139-225 L168V) above, with V30L, N65Q counted along it
Sequence of HOXA4 (Q00056 201-287 R217L): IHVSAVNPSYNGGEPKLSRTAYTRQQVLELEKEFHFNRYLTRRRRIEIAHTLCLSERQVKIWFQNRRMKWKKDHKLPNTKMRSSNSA
Sequence of SHOX (Homo sapiens, UniProt O15266 103-189, R173C) (O15266 103-189 R173C): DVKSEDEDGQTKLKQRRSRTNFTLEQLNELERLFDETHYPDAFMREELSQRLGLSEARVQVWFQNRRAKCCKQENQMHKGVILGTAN
Sequence of HESX1 (Homo sapiens, UniProt Q9UBX0 95-180) (Q9UBX0 95-180): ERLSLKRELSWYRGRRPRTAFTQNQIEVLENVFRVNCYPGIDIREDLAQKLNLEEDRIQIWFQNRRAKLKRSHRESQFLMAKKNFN
Sequence of HESX1 (Homo sapiens, UniProt Q9UBX0 95-180, R165K) (Q9UBX0 95-180 R165K): as the sequence (Q9UBX0 95-180) above, with R71K counted along it
Sequence of HESX1 (Homo sapiens, UniProt Q9UBX0 95-180, R109Q) (Q9UBX0 95-180 R109Q): as the sequence (Q9UBX0 95-180) above, with R15Q counted along it
Sequence of HESX1 (Homo sapiens, UniProt Q9UBX0 95-180, F115L) (Q9UBX0 95-180 F115L): as the sequence (Q9UBX0 95-180) above, with F21L counted along it
Sequence of HOXB4 (Homo sapiens, UniProt P17483 148-234, V174I) (P17483 148-234 V174I): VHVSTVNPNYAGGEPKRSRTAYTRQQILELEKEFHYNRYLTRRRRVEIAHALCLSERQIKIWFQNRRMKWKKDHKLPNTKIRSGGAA
Sequence of ALX3 (Homo sapiens, UniProt O95076 139-225, L168Q) (O95076 139-225 L168Q): as the sequence (O95076 139-225 L168V) above, with V30Q counted along it
Sequence of SHOX (Homo sapiens, UniProt O15266 103-189) (O15266 103-189): as the sequence (O15266 103-189 R173C) above, with C71R counted along it
Sequence of PROP1 (Homo sapiens, UniProt O75360 56-141) (O75360 56-141): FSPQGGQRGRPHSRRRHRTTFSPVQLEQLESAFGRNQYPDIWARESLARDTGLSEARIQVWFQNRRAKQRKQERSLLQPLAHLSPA
Sequence of ALX3 (Homo sapiens, UniProt O95076 139-225, N203S) (O95076 139-225 N203S): as the sequence (O95076 139-225 L168V) above, with V30L, N65S counted along it
Sequence of HESX1 (Homo sapiens, UniProt Q9UBX0 95-180, P111T) (Q9UBX0 95-180 P111T): as the sequence (Q9UBX0 95-180) above, with P17T counted along it
Sequence of PROP1 (Homo sapiens, UniProt O75360 56-141, F88S) (O75360 56-141 F88S): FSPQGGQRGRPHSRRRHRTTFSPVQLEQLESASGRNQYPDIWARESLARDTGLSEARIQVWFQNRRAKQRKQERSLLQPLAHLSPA
Sequence of PROP1 (Homo sapiens, UniProt O75360 56-141, R99H) (O75360 56-141 R99H): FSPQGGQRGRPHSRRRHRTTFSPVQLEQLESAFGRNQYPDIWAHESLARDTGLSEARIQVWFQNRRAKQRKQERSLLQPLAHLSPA
Sequence of HOXB4 (Homo sapiens, UniProt P17483 148-234) (P17483 148-234): as the sequence (P17483 148-234 V174I) above, with I27V counted along it
Sequence of ALX1 (Homo sapiens, UniProt Q15699 118-204, L144R) (Q15699 118-204 L144R): as the sequence (Q15699 118-204 L144V) above, with V27R counted along it

Regarding AATTAGTC, the binding signal with HESX1 [1] was 11.5 upbm affinity estimate (log intensity, higher = more binding, comparable within an allelic series); with HOXB4 [2], 12.4 upbm affinity estimate (log intensity, higher = more binding, comparable within an allelic series); with SHOX [3], 11.7 upbm affinity estimate (log intensity, higher = more binding, comparable within an allelic series); in the experiment with HESX1 [4] it was 11.8 upbm affinity estimate (log intensity, higher = more binding, comparable within an allelic series); in the experiment with HOXB4 [5], 13 upbm affinity estimate (log intensity, higher = more binding, comparable within an allelic series); with ALX1 [6], 11.5 upbm affinity estimate (log intensity, higher = more binding, comparable within an allelic series). Further, the binding signal was 8.3 upbm affinity estimate (log intensity, higher = more binding, comparable within an allelic series) with ALX3 [7]; 9.37 upbm affinity estimate (log intensity, higher = more binding, comparable within an allelic series) with SHOX [8]; 11.1 upbm affinity estimate (log intensity, higher = more binding, comparable within an allelic series) with ALX1 [9]; 12.2 upbm affinity estimate (log intensity, higher = more binding, comparable within an allelic series) with ALX3 [10]; 11.1 upbm affinity estimate (log intensity, higher = more binding, comparable within an allelic series) in the experiment with PROP1 [11]; 8.88 upbm affinity estimate (log intensity, higher = more binding, comparable within an allelic series) with HESX1 [12]. Moreover, the binding signal in the experiment with PROP1 [13] is 11 upbm affinity estimate (log intensity, higher = more binding, comparable within an allelic series); with ALX3 [14], 10.3 upbm affinity estimate (log intensity, higher = more binding, comparable within an allelic series); in the experiment with HESX1 [15], 10.4 upbm affinity estimate (log intensity, higher = more binding, comparable within an allelic series); with ALX3 [16], 9.88 upbm affinity estimate (log intensity, higher = more binding, comparable within an allelic series); in the experiment with PROP1 [17] it was 7.67 upbm affinity estimate (log intensity, higher = more binding, comparable within an allelic series); with HESX1 [18] it was 7.67 upbm affinity estimate (log intensity, higher = more binding, comparable within an allelic series). In the experiment with ALX3 [19], the binding signal was 8.39 upbm affinity estimate (log intensity, higher = more binding, comparable within an allelic series).
As for CCCCGGCG, the binding signal in the experiment with HESX1 [1] was 6.58 upbm affinity estimate (log intensity, higher = more binding, comparable within an allelic series); with SHOX [3], 6.85 upbm affinity estimate (log intensity, higher = more binding, comparable within an allelic series); with HESX1 [4], 6.57 upbm affinity estimate (log intensity, higher = more binding, comparable within an allelic series); in the experiment with HOXA4, 9.73 upbm affinity estimate (log intensity, higher = more binding, comparable within an allelic series); with ALX3 [7], 7.82 upbm affinity estimate (log intensity, higher = more binding, comparable within an allelic series); in the experiment with SHOX [8], 7.05 upbm affinity estimate (log intensity, higher = more binding, comparable within an allelic series). The binding signal with ALX3 [10] is 7.76 upbm affinity estimate (log intensity, higher = more binding, comparable within an allelic series); with HESX1 [12], 6.61 upbm affinity estimate (log intensity, higher = more binding, comparable within an allelic series); with ALX3 [14], 7.73 upbm affinity estimate (log intensity, higher = more binding, comparable within an allelic series); in the experiment with HESX1 [15], 6.61 upbm affinity estimate (log intensity, higher = more binding, comparable within an allelic series); with ALX3 [16], 7.68 upbm affinity estimate (log intensity, higher = more binding, comparable within an allelic series); in the experiment with HESX1 [18], 6.51 upbm affinity estimate (log intensity, higher = more binding, comparable within an allelic series). The binding signal with ALX3 [19] was 7.81 upbm affinity estimate (log intensity, higher = more binding, comparable within an allelic series).
On to CAATTAAC, for which the binding signal was 13.1 upbm affinity estimate (log intensity, higher = more binding, comparable within an allelic series) in the experiment with HESX1 [1]; 13.2 upbm affinity estimate (log intensity, higher = more binding, comparable within an allelic series) with HOXB4 [2]; 12.1 upbm affinity estimate (log intensity, higher = more binding, comparable within an allelic series) with SHOX [3]; 13.1 upbm affinity estimate (log intensity, higher = more binding, comparable within an allelic series) with HESX1 [4]; 12.4 upbm affinity estimate (log intensity, higher = more binding, comparable within an allelic series) in the experiment with HOXA4; 13.9 upbm affinity estimate (log intensity, higher = more binding, comparable within an allelic series) with HOXB4 [5]. Also, the binding signal in the experiment with ALX1 [6] was 11.8 upbm affinity estimate (log intensity, higher = more binding, comparable within an allelic series); in the experiment with ALX3 [7] it was 8.37 upbm affinity estimate (log intensity, higher = more binding, comparable within an allelic series); in the experiment with SHOX [8] it was 9.74 upbm affinity estimate (log intensity, higher = more binding, comparable within an allelic series); with ALX1 [9] it was 11.5 upbm affinity estimate (log intensity, higher = more binding, comparable within an allelic series); in the experiment with ALX3 [10], 12.7 upbm affinity estimate (log intensity, higher = more binding, comparable within an allelic series); with PROP1 [11], 11.6 upbm affinity estimate (log intensity, higher = more binding, comparable within an allelic series). Also, the binding signal in the experiment with HESX1 [12] was 9.81 upbm affinity estimate (log intensity, higher = more binding, comparable within an allelic series); in the experiment with PROP1 [13] it was 11.8 upbm affinity estimate (log intensity, higher = more binding, comparable within an allelic series); with ALX3 [14], 10.8 upbm affinity estimate (log intensity, higher = more binding, comparable within an allelic series); with HESX1 [15] it was 11.7 upbm affinity estimate (log intensity, higher = more binding, comparable within an allelic series); with ALX3 [16] it was 10.3 upbm affinity estimate (log intensity, higher = more binding, comparable within an allelic series); with PROP1 [17], 7.68 upbm affinity estimate (log intensity, higher = more binding, comparable within an allelic series). The binding signal with HESX1 [18] was 7.95 upbm affinity estimate (log intensity, higher = more binding, comparable within an allelic series); with ALX3 [19], 8.57 upbm affinity estimate (log intensity, higher = more binding, comparable within an allelic series).
CTAATTAC: the binding signal with HESX1 [1] was 13.2 upbm affinity estimate (log intensity, higher = more binding, comparable within an allelic series); with HOXB4 [2], 13.6 upbm affinity estimate (log intensity, higher = more binding, comparable within an allelic series); with SHOX [3], 12.8 upbm affinity estimate (log intensity, higher = more binding, comparable within an allelic series); in the experiment with HESX1 [4], 13.2 upbm affinity estimate (log intensity, higher = more binding, comparable within an allelic series); in the experiment with HOXA4, 12.7 upbm affinity estimate (log intensity, higher = more binding, comparable within an allelic series); in the experiment with HOXB4 [5], 14.4 upbm affinity estimate (log intensity, higher = more binding, comparable within an allelic series). Also, the binding signal in the experiment with ALX1 [6] was 12.2 upbm affinity estimate (log intensity, higher = more binding, comparable within an allelic series); with ALX3 [7], 8.37 upbm affinity estimate (log intensity, higher = more binding, comparable within an allelic series); with SHOX [8] it was 10.1 upbm affinity estimate (log intensity, higher = more binding, comparable within an allelic series); with ALX1 [9], 11.8 upbm affinity estimate (log intensity, higher = more binding, comparable within an allelic series); with ALX3 [10] it was 12.9 upbm affinity estimate (log intensity, higher = more binding, comparable within an allelic series); with PROP1 [11], 12 upbm affinity estimate (log intensity, higher = more binding, comparable within an allelic series). The binding signal with HESX1 [12] was 9.51 upbm affinity estimate (log intensity, higher = more binding, comparable within an allelic series); in the experiment with PROP1 [13] it was 12 upbm affinity estimate (log intensity, higher = more binding, comparable within an allelic series); with ALX3 [14], 11 upbm affinity estimate (log intensity, higher = more binding, comparable within an allelic series); in the experiment with HESX1 [15], 11.8 upbm affinity estimate (log intensity, higher = more binding, comparable within an allelic series); in the experiment with ALX3 [16], 10.5 upbm affinity estimate (log intensity, higher = more binding, comparable within an allelic series); with PROP1 [17] it was 7.85 upbm affinity estimate (log intensity, higher = more binding, comparable within an allelic series). In addition, the binding signal was 7.95 upbm affinity estimate (log intensity, higher = more binding, comparable within an allelic series) in the experiment with HESX1 [18] and 8.5 upbm affinity estimate (log intensity, higher = more binding, comparable within an allelic series) in the experiment with ALX3 [19].
